Data: PubChem BioAssay (EPA / NIEHS)
Records with an inconclusive call do not appear. Active and inactive are the calls of the source. Rule for the calls: active = hit-call score of the fitted dose curve at least 0.9, where 1 is the maximum; inconclusive = response in the unintended direction; inactive = score below 0.9.

The compounds below were run against guinea pig Serotonin, 5-Hydroxytryptamine Receptor 4 (5HT4), HTR4 (gene 100135548) (UniProt O70528) (assay: NVS_GPCR_g5HT4: NovaScreen (NVS) G Protein-Coupled Receptor Assay for guinea pig Serotonin, 5-Hydroxytryptamine Receptor 4 (5HT4) (AID 2283294)).
guinea pig Serotonin, 5-Hydroxytryptamine Receptor 4 (5HT4), HTR4 (gene 100135548), sequence (O70528 whole entry, looked up): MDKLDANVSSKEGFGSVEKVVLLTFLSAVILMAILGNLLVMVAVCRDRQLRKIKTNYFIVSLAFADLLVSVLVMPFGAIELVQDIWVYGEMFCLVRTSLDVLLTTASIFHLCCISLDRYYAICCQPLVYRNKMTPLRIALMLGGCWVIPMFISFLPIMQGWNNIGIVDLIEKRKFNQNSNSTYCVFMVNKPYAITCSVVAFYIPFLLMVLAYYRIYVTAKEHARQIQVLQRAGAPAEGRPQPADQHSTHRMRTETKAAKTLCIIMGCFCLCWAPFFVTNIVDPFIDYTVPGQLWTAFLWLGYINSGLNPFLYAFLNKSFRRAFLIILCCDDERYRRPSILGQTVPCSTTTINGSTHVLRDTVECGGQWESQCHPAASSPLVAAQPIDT
Procedure, shortened: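 Guinea pig striatal membranes; radioligand competitive displacement, filtration and scintillation counting after 1 h. Primary screen in duplicate at 25 uM; actives then tested in concentration series; loss of binding signal fitted relative to DMSO.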
In the case of `Nc1cccc2c(N)cccc12`, the outcome is reported as “inactive”.
`Cc1cc(C)c(O)c(C)c1` was tested, and the outcome was “inactive”.
In the case of `CCC(=C(c1ccc(O)cc1)c1ccc(OCCN(C)C)cc1)c1ccccc1`, the AC50 is reported as 0.868 µM (active).
With `NC(=O)N(O)[C@@H]1C=C[C@H](Oc2cccc(Oc3ccc(F)cc3)c2)C1` the AC50 was 17.6 µM (active).
For `Cc1cc(CCN2CCN(c3nsc4ccccc34)CC2)cc2c1NC(=O)CC2(C)C`, the AC50 was 15.2 µM (active).
In the case of `Cc1oc(-c2ccccc2)nc1CCOc1ccc(C[C@H](Nc2ccccc2C(=O)c2ccccc2)C(=O)O)cc1`, the AC50 is reported as 25 µM (active).
`CCCOc1sc(C(=O)N2CCC(c3cc(CN)ccc3F)CC2)c(C)c1Br` was tested, and the AC50 was 25.9 µM (active).
With `Oc1cc2ccccc2c2ccccc12` the outcome was “inactive”.
In the case of `CN1CCN(c2ccccc2/C=C2\SCCN(c3ccc(Cl)c(Cl)c3)C2=O)CC1`, the AC50 is reported as 6.07 µM (active).
With `CCN(CC)CCNc1ccc(CNC=O)c2sc3ccc(OC)cc3c(=O)c12` the AC50 was 7.23 µM (active).

Each compound was assayed against rat Serotonin, 5-Hydroxytryptamine Receptor (5HT), Non-Selective Binding, Htr1a (gene 24473) (UniProt P19327) (assay: NVS_GPCR_r5HT_NonSelective: NovaScreen (NVS) G Protein-Coupled Receptor Assay for rat Serotonin, 5-Hydroxytryptamine Receptor (5HT), Non-Selective Binding (AID 2283295)).
rat Serotonin, 5-Hydroxytryptamine Receptor (5HT), Non-Selective Binding, Htr1a (gene 24473), sequence (P19327 whole entry, looked up): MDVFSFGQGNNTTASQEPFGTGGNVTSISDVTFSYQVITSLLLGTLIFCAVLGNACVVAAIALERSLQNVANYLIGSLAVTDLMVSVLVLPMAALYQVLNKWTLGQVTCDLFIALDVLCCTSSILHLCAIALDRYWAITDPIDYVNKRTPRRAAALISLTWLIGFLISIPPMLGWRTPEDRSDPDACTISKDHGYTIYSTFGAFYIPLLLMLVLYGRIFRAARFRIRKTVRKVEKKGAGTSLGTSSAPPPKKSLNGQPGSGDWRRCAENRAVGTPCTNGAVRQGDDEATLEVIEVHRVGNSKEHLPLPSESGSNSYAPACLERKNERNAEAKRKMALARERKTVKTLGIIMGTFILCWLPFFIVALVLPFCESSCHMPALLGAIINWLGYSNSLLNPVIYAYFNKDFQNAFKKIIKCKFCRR
Protocol: (§1) NVS_GPCR_r5HT_NonSelective is a biochemical, single-readout assay that uses extracted gene-proteins from Rat cortical membranes in a tissue-based cell-free assay. Measurements were taken 1 hour after chemical dosing in a 48-well plate.NVS_GPCR_r5HT_NonSelective is one of one assay component(s) measured or calculated from the NVS_GPCR_r5HT_NonSelective assay. It is designed to make measurements of radioligand binding, a form of binding reporter, as detected with scintillation counting signals by Filter-based radiodetection technology.Data from the assay component NVS_GPCR_r5HT_NonSelective was analyzed into 1 assay endpoint. This assay endpoint, NVS_GPCR_r5HT_NonSelective, was analyzed in the positive analysis fitting direction relative to DMSO as the negative control and baseline of activity. Using a type of binding reporter, loss-of-signal activity can be used to understand changes in the binding as they relate to the gene Htr1a. Furthermore, this assay endpoint can be referred to as a primary readout, because the performed assay has only produced 1 assay endpoint. To generalize the intended target to other relatable targets, this assay endpoint is annotated to the gpcr intended target family, where the subfamily is rhodopsin-like receptor.
(§2) Binding assays used specific radioligands (tritiated, iodinated) with non-radioactive competitive displacement ligands in agonist or antagonist protocols (as indicated) and various reference compounds and inhibitors to titrate specific binding to receptors and transporters. Most enzyme assays (CYPs, kinases, phosphatases, proteases, HDACs) used recombinant protein and specific substrates (fluorescence mostly, some colorimetric and radioactive) and inhibitors, followed by a biochemical separation of substrate and product. All assays for the biochemical HTS were initially run in duplicate at a single concentration (10 uM for CYP450 assays and 25 uM for all others). […] Each assay was run with positive and negative controls, and concurrent controls on every plate. The follow-up (secondary) screen tested active chemical-pairs in concentration series, as well as a few additional assays not tested in the primary screen, some selected negative inactives, and several cases re-run in the concentration series for confirmatory purposes.
`O=[N+]([O-])c1ccc(O)cc1` was tested, and the outcome was “inactive”.
For `CCCOc1sc(C(=O)N2CCC(c3cc(CN)ccc3F)CC2)c(C)c1Br`, the AC50 was 11.1 µM (active).
`CN1CCN(c2ccccc2/C=C2\SCCN(c3ccc(Cl)c(Cl)c3)C2=O)CC1` was tested, and the AC50 was 11.9 µM (active).
For `CCN(CC)CCNc1ccc(CNC=O)c2sc3ccc(OC)cc3c(=O)c12`, the AC50 was 40.2 µM (active).
For `CC(=O)NC1(c2cccc(F)c2)CCN(CC[C@@]2(c3ccc(Cl)c(Cl)c3)CN(c3ccccc3)C(=O)CO2)CC1`, the AC50 was 2.9 µM (active).

The compounds below were run on rat Adrenergic, Alpha 1B Receptor (Adra1B), gene 24173 (assay: NVS_GPCR_rAdra1B: NovaScreen (NVS) G Protein-Coupled Receptor Assay for rat Adrenergic, Alpha 1B Receptor (Adra1B) (AID 2283297)).
Protocol: as §1, with “NVS_GPCR_rAdra1B” for “NVS_GPCR_r5HT_NonSelective”, “liver” for “cortical”, “plate.NVS_GPCR_rAdra1B” for “plate.NVS_GPCR_r5HT_NonSelective”, “NVS_GPCR_rAdra1B,” for “NVS_GPCR_r5HT_NonSelective,”, “Adra1b.” for “Htr1a.”
as §2
In the case of `CCCCCCCC(=O)O`, the outcome is reported as “inactive”.
For `CCCCCCCCCCCCc1ccccc1S(=O)(=O)O`, the AC50 was 30.9 µM (active).
With `NC(=O)N(O)[C@@H]1C=C[C@H](Oc2cccc(Oc3ccc(F)cc3)c2)C1` the outcome was “inactive”.
`CC[C@H](C)[C@@H](C(=O)O)n1sc2ccccc2c1=O` was tested, and the outcome was “inactive”.
In the case of `CCCOc1sc(C(=O)N2CCC(c3cc(CN)ccc3F)CC2)c(C)c1Br`, the AC50 is reported as 17.3 µM (active).
With `CCN(CC)CCNc1ccc(CNC=O)c2sc3ccc(OC)cc3c(=O)c12` the AC50 was 19.4 µM (active).

What follows are compounds tested against rat Adrenergic Receptor, Beta (Adrb), Non-selective Binding, Adrb1 (gene 24925) (UniProt P18090) (assay: NVS_GPCR_rAdrb_NonSelective: NovaScreen (NVS) G Protein-Coupled Receptor Assay for rat Adrenergic Receptor, Beta (Adrb), Non-selective Binding (AID 2283298)).
rat Adrenergic Receptor, Beta (Adrb), Non-selective Binding, Adrb1 (gene 24925), sequence (P18090 whole entry, looked up): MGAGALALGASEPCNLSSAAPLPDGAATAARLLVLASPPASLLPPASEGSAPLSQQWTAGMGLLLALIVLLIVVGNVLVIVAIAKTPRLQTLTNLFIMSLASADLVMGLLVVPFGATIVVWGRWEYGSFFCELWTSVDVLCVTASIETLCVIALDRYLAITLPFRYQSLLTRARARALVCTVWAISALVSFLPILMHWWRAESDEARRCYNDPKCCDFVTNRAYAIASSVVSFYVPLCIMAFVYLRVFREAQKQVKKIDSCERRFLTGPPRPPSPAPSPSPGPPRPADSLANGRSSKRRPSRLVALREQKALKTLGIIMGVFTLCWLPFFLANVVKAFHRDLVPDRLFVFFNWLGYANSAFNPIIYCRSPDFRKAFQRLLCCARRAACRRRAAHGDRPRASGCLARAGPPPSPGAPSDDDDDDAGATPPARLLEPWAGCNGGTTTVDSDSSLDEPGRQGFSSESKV
Procedure, shortened: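 Non-selective beta-adrenergic radioligand binding in rat cortical membranes, 1 h incubation, filter-based scintillation read-out. Primary screen 25 uM in duplicate; hits retested in concentration-response up to 50 uM, DMSO baseline.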
For `CC(C)CCCCCCOC(=O)CCCCC(=O)OCCCCCCC(C)C`, the outcome was “inactive”.
In the case of `CCCOc1sc(C(=O)N2CCC(c3cc(CN)ccc3F)CC2)c(C)c1Br`, the AC50 is reported as 3.95 µM (active).
For `O=c1c(-c2ccc(O)cc2)coc2cc(O)ccc12`, the outcome was “inactive”.
In the case of `CN1CCN(c2ccccc2/C=C2\SCCN(c3ccc(Cl)c(Cl)c3)C2=O)CC1`, the AC50 is reported as 2.29 µM (active).
